# The source made the active and inactive calls.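 Rule for the calls, unless noted: active = inhibition at or above 50% at 10 µM; inactive = inhibition below 50%.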
# Columns and labels:
# [1] = inhibitors of TNFa-induced NFkB p65 translocation, primary screen, imaging, HUVEC, MLSMR starter and 10KST1 sets (AID 438;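 active = inhibition above 20% together with a positive visual image hit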;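 note: compound added about 3h40 before a 20 min TNFalpha stimulation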;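 for inhibition: signal is the nuclear over cytoplasmic p65 intensity ratio per well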); conditions: HUVEC TNFa-induced p65 nuclear translocation; cell count: measured here: nuclei count (cytotoxicity indicator), at 2.08 µM; inhibition: at 2 µM, stronger effect = higher value, 0% TNFa-plus-vehicle, 100% no-TNFa wells
# [2] = reduction of polyQ htt aggregates in cells – imaging, exon1htt(103Q)mCFP cells, high-content imaging, primary screen (AID 483;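 active = visual image review flags a hit and inhibition of aggregation exceeds 20%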;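 note: compound exposure lasted 3 days before fixation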;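 for nuclei count: percent of the per-plate median nuclei count of sample wells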); conditions: exon1htt(103Q)mCFP cell line, aggregate imaging, at 2 µM; inhibition of aggregation: stronger effect = higher value; nuclei count: measured here: cell count, toxicity
# [3] = endothelial E-selectin expression blockers – imaging, HUVEC, immunofluorescence, MLSMR starter and 10KST1 sets, primary screen (AID 487;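 active = visually confirmed hit in the image check and inhibition above 20%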;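 for inhibition: signal is fraction of cell area covered by stained E-selectin grains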;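 for nuclei count: 100% = median nuclei count of all wells on the same plate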); conditions: HUVEC TNFalpha-induced E-selectin immunofluorescence imaging, at 2 µM; inhibition: stronger effect = higher value; nuclei count: measured here: cell number, toxicity
# [4] = target: Voltage-gated potassium channel subunit beta-2 (Rattus norvegicus) (UniProt P62483); test: inhibitors of rat Kvbeta2 reductase activity – biochemical, NADPH fluorescence, primary screen (AID 622;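 active = fluorescence slope higher than the sample average by over 3 SD, cut at about -0.22 in these data, passing the limit was not always enough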;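 note: slope of raw intensity against log time taken from 70 to 1610 s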); conditions: recombinant KvBeta, 4-cyanobenzaldehyde reduction, at 10 µM, stronger effect = higher value
# [5] = target: Voltage-gated potassium channel subunit beta-2 (Rattus norvegicus) (UniProt P62483); test: enhancers of rat Kvbeta2 NADPH turnover – biochemical, NADPH fluorescence, primary screen (AID 623;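 active = NADPH fluorescence slope more negative than the mean of all samples by about 3 SD, 99.7% confidence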;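 note: fluorescence intensity change per second fitted from 20 to 320 s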); conditions: Recombinant KvBeta, NADPH fluorescence decrease slope, 10 min; at 10 µM; stronger effect = lower value
# [6] = target: Alpha-2C adrenergic receptor (Homo sapiens) (UniProt P18825); test: compounds altering alpha2C-coupled GIRK flux – cell-based, HEK293 alpha2C/GIRK1/2, thallium flux, primary screen (AID 624;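 active = fluorescence slope after compound addition differing from the mean of all screened samples at 99.7% confidence, in either direction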;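 note: slope of fluorescence ratio to pre-addition baseline per second over 15 to 24 s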); conditions: thallium flux BTC fluorescence, at 10 µM, actives lie on both sides
# [7] = blockers of RIG-like receptor reporter activation – cell-based, Sendai virus stimulus, luciferase, 10K MLSCN set, TLR/RLR signaling modifier project, primary screen (AID 602276); conditions: HEK293 RL24 IRF3 luciferase reporter, at 10 µM, stronger effect = higher value;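 note: firefly luciferase from ISG56 promoter only with Renilla not read in this screen; 0% = Sendai virus plus DMSO and 100% = medium plus DMSO without virus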
# [8] = TLR3 IRF3 reporter activation blockers – cell-based, poly I:C stimulus, luciferase, 10K MLSCN set, primary screen (AID 602277;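 active = inhibition of the reporter signal at or above 50%; inactive = inhibition below 50%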); conditions: HEK293-TLR3 RL24 IRF3 luciferase reporter, at 10 µM, stronger effect = higher value
# Alpha-2C adrenergic receptor (Homo sapiens), sequence (P18825 whole entry, looked up): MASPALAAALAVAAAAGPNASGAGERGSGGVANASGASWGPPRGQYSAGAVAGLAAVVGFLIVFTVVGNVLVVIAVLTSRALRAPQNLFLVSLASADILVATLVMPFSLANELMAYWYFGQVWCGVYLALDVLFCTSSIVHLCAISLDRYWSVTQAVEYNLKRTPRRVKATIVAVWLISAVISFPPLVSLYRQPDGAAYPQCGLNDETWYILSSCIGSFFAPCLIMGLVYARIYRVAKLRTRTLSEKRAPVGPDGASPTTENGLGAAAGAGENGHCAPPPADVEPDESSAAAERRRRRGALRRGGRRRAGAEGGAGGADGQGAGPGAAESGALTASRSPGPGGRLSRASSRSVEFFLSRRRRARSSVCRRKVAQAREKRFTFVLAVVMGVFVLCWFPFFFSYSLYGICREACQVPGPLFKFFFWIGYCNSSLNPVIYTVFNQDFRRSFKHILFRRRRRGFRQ
# Voltage-gated potassium channel subunit beta-2 (Rattus norvegicus), sequence (P62483 whole entry, looked up): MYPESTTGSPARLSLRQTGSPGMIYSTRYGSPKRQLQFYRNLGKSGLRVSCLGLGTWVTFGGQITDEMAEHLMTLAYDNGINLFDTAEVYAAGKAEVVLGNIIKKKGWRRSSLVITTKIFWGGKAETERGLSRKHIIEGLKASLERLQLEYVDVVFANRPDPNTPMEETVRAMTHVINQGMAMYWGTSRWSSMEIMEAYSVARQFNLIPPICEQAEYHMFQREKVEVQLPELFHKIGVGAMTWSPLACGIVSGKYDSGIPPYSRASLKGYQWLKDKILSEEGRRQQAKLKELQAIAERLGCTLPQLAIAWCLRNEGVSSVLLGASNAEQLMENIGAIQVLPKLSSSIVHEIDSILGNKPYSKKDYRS
Structure (SMILES),cell count [1],inhibition [1],inhibition of aggregation [2],nuclei count [2] [%],inhibition [3],nuclei count [3] [%],fluorescence slope [4],NADPH fluorescence slope [5],slope [6],inhibition [7],inhibition [8]
Cc1ccc(CNC(=O)C2CCCN(S(=O)(=O)c3cnc[nH]3)C2)cc1 (centres undefined),768,-11% (inactive),-30.5% (inactive),102,-23.4% (inactive),92.7,-0.538 (inactive),-1.6e-05 (inactive),0.00735 (inactive),-2.34% (inactive),15.9% (inactive)
COc1ccc(Cl)c(NCCC(=O)O)c1,632,-4.2% (inactive),2.2% (inactive),110,-96.7% (inactive),130,-0.453 (inactive),-0.000352 (inactive),0.00574 (inactive),-8.17% (inactive),-4.52% (inactive)
CCOC(=O)c1cccc(NC(=O)CS(=O)(=O)Cc2nc(-c3cccc(OC)c3)oc2C)c1,572,-40.8% (inactive),-19.3% (inactive),106,-15.4% (inactive),102,-0.524 (inactive),-3.5e-05 (inactive),0.00568 (inactive),-5.01% (inactive),12.4% (inactive)
Cn1cccc1Cc1nnc(SCC(=O)NCC2CCCO2)n1-c1ccc(F)cc1 (centres undefined),716,-4% (inactive),50.2% (active),95.9,-44.1% (inactive),111,-0.537 (inactive),-3e-05 (inactive),0.00677 (inactive),10.8% (inactive),39.9% (inactive)
O=C(CSCCSCC(=O)c1ccco1)c1ccco1,594,-6.1% (inactive),-12% (inactive),84.7,-44.4% (inactive),138,-0.421 (inactive),-6.5e-05 (inactive),0.00644 (inactive),7.09% (inactive),7.22% (inactive)
CN=Cc1cc(-c2ccccc2)sc1O,330,-2% (inactive),-19.3% (inactive),126,-90.3% (inactive),114,-0.574 (inactive),-1.5e-05 (inactive),0.00861 (inactive),-23.3% (inactive),-118% (inactive)
COc1ccc(Cn2nnnc2C(c2cc3cc(C)cc(C)c3[nH]c2=O)N2CCOCC2)cc1 (centres undefined),762,-12.9% (inactive),33.9% (inactive),113,-9.5% (inactive),108,-0.51 (inactive),-6.8e-05 (inactive),0.00452 (inactive),13.8% (inactive),24.9% (inactive)
CSc1nc(C)cc(OCC(=O)N2CCOCC2)n1,262,-7.5% (inactive),25.5% (inactive),104,-37.5% (inactive),95,-0.451 (inactive),-3.8e-05 (inactive),0.00307 (inactive),7.52% (inactive),23.9% (inactive)
O=C(CN1C(=O)C2C3C=CC(C3)C2C1=O)NCc1ccc2c(c1)OCO2 (centres undefined),421,7.5% (inactive),8.3% (inactive),102,-109% (inactive),104,-0.601 (inactive),1.2e-05 (inactive),0.00636 (inactive),-4.21% (inactive),6.98% (inactive)
CCCCc1n[nH]c2c1C(=O)CC(C)(C)C2,712,-28.4% (inactive),3.8% (inactive),113,-75.3% (inactive),120,-0.449 (inactive),-4.7e-05 (inactive),0.00506 (inactive),3.68% (inactive),19.2% (inactive)
COc1cccc(-c2noc(-c3cccs3)n2)c1,390,-0.7% (inactive),11.7% (inactive),110,-29.5% (inactive),131,-0.619 (inactive),2.2e-06 (inactive),0.00482 (inactive),6.14% (inactive),-8.84% (inactive)
O=C(C1CCN(S(=O)(=O)c2cccc3cccnc23)CC1)N1CCN(C2CCCCC2)CC1,412,10.7% (inactive),3.3% (inactive),69.2,-22.1% (inactive),106,-0.565 (inactive),-1.6e-05 (inactive),0.00678 (inactive),-4.22% (inactive),35.6% (inactive)
Cn1cccc1Cc1nnc(SCC(=O)NCc2ccc(F)cc2)n1-c1ccc(F)cc1,767,-7.4% (inactive),20% (inactive),139,-56.2% (inactive),116,-0.579 (inactive),8.6e-06 (inactive),0.00663 (inactive),-4.39% (inactive),9.66% (inactive)
Cn1c(=O)c2c(nc(-n3ccnc3)n2C)n(C)c1=O,311,-8.5% (inactive),14.2% (inactive),85.8,-22.1% (inactive),104,-0.362 (inactive),8.4e-06 (inactive),0.00573 (inactive),15.7% (inactive),17.1% (inactive)

# — PubChem BioAssay
